Rows were chosen to be rich in hits. Some 3.9% of all compounds tested hit in one or more screens of this group.
GALC G270D up – enhancers of human galactocerebrosidase G270D mutant activity in cells. P54803. 145M-Twi-hGALC-G270D cells (Twitcher mouse brain line with human GALC G270D), HMU-beta-Gal fluorescence, 48 h. Potency, µM (series often up to 57.5 µM), most hits filed as activators. hit rate 0.1% among 45,000. AID 1159614; also: potency is read from the fitted curve at half-maximal effect; 0% is about no effect; nearly all actives have a fitted effect of over 65% in size
Target sequence (P54803 whole entry G286D): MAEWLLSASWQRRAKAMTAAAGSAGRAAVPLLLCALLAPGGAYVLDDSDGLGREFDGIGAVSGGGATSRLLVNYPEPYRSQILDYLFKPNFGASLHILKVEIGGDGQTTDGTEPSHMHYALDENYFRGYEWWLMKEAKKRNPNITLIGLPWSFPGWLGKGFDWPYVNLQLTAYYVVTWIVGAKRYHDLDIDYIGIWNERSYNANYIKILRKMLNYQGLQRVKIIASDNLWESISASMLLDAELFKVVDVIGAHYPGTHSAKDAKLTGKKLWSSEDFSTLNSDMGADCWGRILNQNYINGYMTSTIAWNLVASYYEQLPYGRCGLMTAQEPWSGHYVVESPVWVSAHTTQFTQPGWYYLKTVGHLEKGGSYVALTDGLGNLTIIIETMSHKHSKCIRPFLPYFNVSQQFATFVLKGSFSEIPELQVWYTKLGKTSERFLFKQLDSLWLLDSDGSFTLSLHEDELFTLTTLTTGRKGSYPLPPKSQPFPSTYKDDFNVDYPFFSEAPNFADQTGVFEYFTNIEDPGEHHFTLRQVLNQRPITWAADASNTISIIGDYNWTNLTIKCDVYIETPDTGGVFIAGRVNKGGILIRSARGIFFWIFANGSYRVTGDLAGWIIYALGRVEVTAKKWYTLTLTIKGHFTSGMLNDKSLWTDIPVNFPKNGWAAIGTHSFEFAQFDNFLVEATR
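Mutant human GALC (G270D), stably expressed in a Twitcher mouse brain cell line lacking endogenous GALC, is measured in live-treated cells via 6-hexadecanoylamino-4-methylumbelliferyl-β-galactoside hydrolysis (0.1 mM final, pH 5.2) with fluorescent detection.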
p53null 39C kill – selectivity test: cytotoxicity in p53 null cells, nonpermissive temperature; H1299 p53-null (neo) cells, 39C, ATPlite viability, 24 h; Potency, µM (doses to about 46.1 µM), without a hit: top-dose activity, negative = cell killing, usual class: cytotoxic; hit rate 0.97% among 55,000; AID 904;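 also: potency is read from the fitted curve at half-maximal effect; 0% = DMSO only and -100% = full killing by 100 µM tamoxifen; nearly all actives have a fitted effect of over 50% in size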
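Following overnight plating at 37C (600 cells/well), H1299-neo or H1299-p53A138V cells are dosed up to 46 uM. Incubation lasts 24 hr at 39C before ATP detection.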
p53null 32C tox – p53 null cell cytotoxicity, permissive temperature. H1299-neo p53 null cells, ATP luminescence, 24 h, 32C. Potency, µM (series often up to 46.1 µM), without a hit: at the highest dose activity change, negative = cytotoxicity, most hits filed as cytotoxic. hit rate 0.62% among 55,000. AID 903;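 also: potency is read from the fitted curve at half-maximal effect; 0% = DMSO only and -100% = full killing by 100 µM tamoxifen; nearly all actives have a fitted effect of over 55% in size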
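Overnight 37C seeding (600 cells/well) of H1299-neo preceded a 24 hr, 32C exposure to compounds up to 46 uM. ATP levels, read by luminescence after 20 min at RT, indicated surviving cells.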
GPR32 ag – GPR32 (DRV1) agonism, beta-arrestin recruitment | O75388 | CHO-K1 GPR32 beta-arrestin PathHunter luminescence, 90 min; zero percent set by DMSO-only wells | activation, % at 76.9 µM | hit rate 2.5% among 48,000 | AID 1346428;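 active = activation of at least 60% and not above a set upper limit, about 1 call in 100 departs from these limits; inconclusive = activation of 40% to 60%, or above that upper limit; inactive = activation under 40%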; also: 0% is about no effect
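Luminescent readout of beta-Gal complementation quantifies ligand-induced beta-arrestin association with GPR32 in CHO-K1 cells; 90 min compound incubation at 37 °C, detection 1 h at room temperature.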
NTMT1 inhibitor – blocks human N-terminal methyltransferase 1 activity; NTMT1 MTase-Glo SAH luminescence, purified enzyme; Potency, µM (doses to about 114 µM), without a hit: at the top dose activity change, negative = inhibition, hits mostly inhibitors; hit rate 2.5% among 59,000; AID 1645870;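 also: potency is read from the fitted curve at half-maximal effect; plate controls were DMSO vehicle for no effect and no enzyme for full effect; nearly all actives have a fitted effect of over 65% in size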
FH mod – Identification of activators of human fumarate hydratase by quantitative high-throughput screening. hit rate 0.22% among 54,000. Fumarate hydratase, mitochondrial (Homo sapiens), P07954. Potency, µM (highest dose often 79.9 µM), without a hit: at the top dose activity change, negative = inhibition, most hits filed as inhibitors. FH coupled MDH/diaphorase resazurin fluorescence, 15 min; also: potency is read from the fitted curve at half-maximal effect; % is scaled to controls: 0 for no effect and ±100 for the full control effect; the screen sought activators but most active calls are inhibition curves; nearly all actives have a fitted effect of over 45% in size
Active calls of the source: *; i = inactive; ? = inconclusive; · = no result shown; ! = a repeat was not active; [ ] = remark or other dose. Unless noted, calls follow the shape of the dose curve; as a rule, active = well fitted curve in the direction sought with a large enough effect; inconclusive = small, poorly fitted or top-dose-only effect, or another doubt; inactive = no such curve, though single readings can be large; an effect the other way counts as inactive or inconclusive.

SMILES	GALC G270D up	p53null 39C kill	p53null 32C tox	GPR32 ag	NTMT1 inhibitor	FH mod
CCc1cccc(NC(=O)c2c(C)oc3nc(C)nc(N4CCCC4)c23)c1	i	-2%	0%	-7	-2%	-1%
Cc1cn([C@H]2CC(N=[N+]=[N-])[C@@H](CO)O2)c(=O)[nH]c1=O (stereo partly drawn)	·	·	·	·	·	-1%[53.3 µM]
O=C(c1ccc(F)c(F)c1Nc1ccc(I)cc1F)N1CC(O)([C@@H]2CCCCN2)C1	·	·	·	·	32µM*!	-2%
COc1cccc(/C=C/c2nc(C#N)c(N3CCC(C(N)=O)CC3)o2)c1	25µM*	-12%	-9%	14	-3%	-4%
C=C1C(=O)OC2C(OC(=O)C=C(C)C)C(C)=C3C(=O)C=C(C)C3C(O)C12 (stereo not drawn)	·	·	·	·	-15%[29.8 µM]	0%[53.3 µM]
COc1ccccc1NC(=O)c1c(NC(=O)Cc2ccccc2)sc2c1CCC(C(C)(C)C)C2 (stereo not drawn)	i	3%	-4%	-4	14%	-9%
CCOc1ccc2nc(SCc3cccc(C)c3)nc(C)c2c1	·	·	7%	·	·	·
CCOc1ccccc1NC(=O)c1c(NC(=O)c2ccncc2)sc2c1CCC(C(C)(C)C)C2 (stereo not drawn)	i	-8%	-10%	113*	-3%	-14%
CCOCCn1nc(CC)c2nc(N3CCC(C(=O)O)CC3)nc(Nc3cc(C)ccn3)c21	·	·	·	·	-13%[57.5 µM]	0%
CCN(CC)S(=O)(=O)c1nnc(NC(=O)c2ccc(C)cc2)s1	i	12%	0%	32	12%	-1%
CCN(CC)c1ccc(NS(=O)(=O)c2ccc(-c3coc(C)n3)cc2)c(C)c1	i	3%	59%	68*	-9%	?
O=C(Nc1ccc2c(c1)CCN(Cc1ncn[nH]1)C2)c1ccccc1-c1ccc(C(F)(F)F)cc1	·	·	·	·	28%[57.5 µM]	13%
CCCOc1ccccc1C(=O)Nc1nc2c(s1)CCCC2	i	-17%	-8%	-33	79µM*	-15%
CCS(=O)(=O)c1ncc(Cl)c(C(=O)Nc2ccccc2)n1	i	20µM*	61%	-2	-7%	3%
CCc1cccc(NC(=O)CCc2c(C)nc3c(c2C)c(=O)n(C)c(=O)n3C)c1	i	-23%	5%	12	89µM*	-4%
COc1ccc(NC(=O)c2cnc(N3CCOCC3)c3ccccc23)cc1OC	i	14%	-9%	-9	1%	-19%
COc1ccc(C)cc1NC(=O)Cn1c(=O)oc2cc(S(=O)(=O)N3CCCCC3)ccc21	i	-11%	-12%	84*	?	-2%
Fc1ccc(C2CCNC[C@H]2COc2ccc3c(c2)OCO3)cc1 (stereo partly drawn)	·	·	·	·	1%[57.5 µM]	-9%
CCCCc1nnc(-c2cnn(C)c2N)n1CCCn1ccnc1	·	·	·	·	1%[57.5 µM]	·
O=c1c(-c2ccc(O)cc2)coc2cc(O[C@@H]3O[C@H](CO)[C@H](O)[C@H](O)[C@H]3O)ccc12	·	·	·	·	-23%[57.5 µM]	-5%[53.3 µM]
CCOC(=O)COc1ccc2c(c1)C[C@@H](NC[C@H](O)c1cccc(Cl)c1)CC2	·	·	·	·	-6%[57.5 µM]	-4%
CCn1ccc2c(OCC(=O)Nc3ccccc3C(F)(F)F)cccc2c1=O	i	30%	4%	85*	2%	5%
C/C(=N\NC(=S)N1CCC1)c1ccccn1	·	·	·	·	-6%	·
CCc1nn(CCO)c(CC)c1Oc1cc(C#N)cc(C#N)c1	·	·	·	·	0%[57.5 µM]	-2%
Nc1ncnc2n[nH]c(Nc3ccc(F)cc3)c12	·	·	·	-6	50µM*!	7%
SMILES	GALC G270D up	p53null 39C kill	p53null 32C tox	GPR32 ag	NTMT1 inhibitor	FH mod
COc1ccc(-n2nc3c(N4CCCC(C(=O)NCc5ccc(C)cc5)C4)nnc(C)c3c2C)cc1 (stereo not drawn)	i	15%	?	111*	?	-25%
O=C(CCN1CCN(CCO)CC1)N1c2ccccc2Sc2ccc(C(F)(F)F)cc21	i	·	·	-6	16%[57.5 µM]	3%[53.3 µM]
Cc1cc(Nc2cccc(C(F)(F)F)c2)nc2ccc(NC(=O)c3cncc(Br)c3)cc12	i	-20%	-3%	-23	2%	32µM*
Cc1ccc(NC2=C/C(=N\S(=O)(=O)c3cccs3)c3ccccc3C2=O)c(C)c1	·	3.5µM*	3.5µM*	·	·	·
CNC(=O)Cn1cc(-c2ccc3c(c2)C(F)CC32NC(=O)N(CC(=O)N(Cc3ccc(F)cc3)C(C)C(F)(F)F)C2=O)cn1 (stereo not drawn)	·	·	·	·	-3%	·
Cc1cc(S(=O)(=O)Nc2ccc3oc4c(c3c2)CCCC4)ccc1Cl	i	18µM*	?	49	3%	?
CN1CCN(c2nnc(NC(=O)Nc3ccc(Cl)c(Cl)c3)s2)CC1	·	·	·	·	14%	·
O=C1CCCC2CC(Nc3nc4ccccc4o3)CC(c3ccccc3)C12 (stereo not drawn)	·	·	·	·	-2%	·
CCCCCCNC(=O)CCc1c(C)nc2nc(-c3cc(OC)cc(OC)c3)nn2c1C	i	-23%	-5%	-1	89µM*	-6%
COc1cccc(NS(=O)(=O)c2ccc3c(c2)n(C)c(=O)n3C)c1	i	-31%	-13%	86*	-10%	-11%
Cc1ccc(/C=C/c2nc3ccccc3[nH]2)cc1	i	1.6µM*	0.4µM*	31	5µM*	0%
COc1cc(C(=O)OC[C@@]2(O)CO[C@@H](O[C@H]3[C@H](Oc4ccc(C(=O)O)cc4OC)O[C@H](CO)[C@@H](O)[C@@H]3O)[C@@H]2O)ccc1O	·	·	·	·	2%[12.6 µM]	-10%[20.6 µM]
Cc1ccc(C(C)C)c(O)c1	i	·	·	0	-7%[57.5 µM]	-6%[53.3 µM]
CCc1ccc(NC(=O)Cn2nc3c4ccccc4n(Cc4ccccc4)cc-3c2=O)cc1	i	-9%	-4%	84*	-8%	0%
Cc1ccc(C)c(Nc2nn3c(=O)c4cc5c(cc4nc3s2)OCO5)c1	i	-16%	-9%	63*	-2%	-12%
CC(C)CS(=O)(=O)c1oc(-c2ccc(F)cc2)nc1S(=O)(=O)c1ccccc1	i	3.2µM*	?	0	0%	?
CC(=O)Nc1sc2c(c1-c1cccs1)CCNC2	·	·	·	·	-3%[57.5 µM]	·
Cc1ccccc1NS(=O)(=O)c1ccc2[nH]cc(C(=O)NC(C)c3ccccc3)c(=O)c2c1 (stereo not drawn)	i	16%	10%	-25	-15%	40µM*

Assay outcomes as filed in PubChem BioAssay.
